Rows were chosen to be rich in hits. Some 2.1% of all compounds tested hit in one or more screens of this group.
D2 PAM-1: D2 dopamine receptor (human) potentiation | HEK293 T-REx D2, calcium flux, EC20 dopamine potentiation | potentiation, % at 10 µM | actives 0.34% (n = 340,000) | AID 485347;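 active = potentiation over 3 SD above the plate norm, cut at about 30% in these data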
Target sequence (P14416 whole entry, looked up): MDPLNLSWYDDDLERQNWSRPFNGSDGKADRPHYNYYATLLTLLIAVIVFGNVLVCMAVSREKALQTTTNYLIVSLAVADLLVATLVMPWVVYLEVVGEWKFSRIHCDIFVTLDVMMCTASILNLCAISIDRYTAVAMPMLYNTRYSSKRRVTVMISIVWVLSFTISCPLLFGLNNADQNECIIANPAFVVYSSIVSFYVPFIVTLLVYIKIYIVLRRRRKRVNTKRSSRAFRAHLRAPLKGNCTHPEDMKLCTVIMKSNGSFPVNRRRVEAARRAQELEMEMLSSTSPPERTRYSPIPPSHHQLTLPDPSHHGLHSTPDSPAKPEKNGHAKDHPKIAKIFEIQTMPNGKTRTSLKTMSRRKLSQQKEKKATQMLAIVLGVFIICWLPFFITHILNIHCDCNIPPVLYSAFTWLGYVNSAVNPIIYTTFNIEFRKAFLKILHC
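Tetracycline-induced Hek293 Trex D2 cells, force-coupled to calcium, loaded with no-wash calcium dye. Compound added with 180 s kinetic read for agonism, then EC20 dopamine and a further 180 s read for potentiation.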
LDHA inh: LDHA (human) enzyme inhibition | activity change, % (values are at about 110 or 230 µM) | actives 0.15% (n = 480,000) | AID 1347041 | purified LDHA, NADH/diaphorase-resazurin fluorescence; active compounds read low; in the data active = activity change below about -30%; inconclusive = mostly about -25% to -30%
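Remaining NADH was detected by diaphorase (0.133 mg/mL) converting 37 µM resazurin to fluorescent resorufin, read at 0 and 20 minutes. The preceding 5-minute room-temperature reaction used 2 nM LDHA, 0.2 mM sodium pyruvate and 0.06 mM NADH at pH 7.4.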
D2 ag-1: D2 dopamine receptor (human) agonism. HEK293 T-REx D2 cells, calcium flux agonist mode. activation, % at 2 µM. actives 0.53% (n = 340,000);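 active = activation over 3 SD above normal in the single-dose calcium agonist read, cut at about 30% in these data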
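Tetracycline-induced HEK293 T-REx cells with force-coupled D2 receptor, plated overnight at 30 C, loaded with no-wash calcium dye. After a 10 s baseline, compound was pin-added and calcium flux read kinetically for 180 s; calcium rises flagged agonists.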
D2 ag-2: human D2 receptor agonism in beta-arrestin assay. AID 624465. actives 0.084% (n = 360,000). activation, % (no concentration beside the values). DiscoveRx PathHunter D2 beta-arrestin, luminescence, 90 min; 100% = 57 uM dopamine signal; in the data active = activation above about 40%; inconclusive = between about 15% and that limit
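Agonist mode: compounds alone added to overnight-plated D2 PathHunter cells for 90 min at 37 C, with 57 uM final dopamine (EC100) defining full response. Beta-arrestin recruitment detected by chemiluminescent reagent, read after 1 h at ambient temperature.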
D2 PAM-2: positive allosteric modulators of human D2 dopamine receptor. actives 0.23% (n = 360,000). AID 624464. potentiation, % (no concentration beside the values). DiscoveRx D2 beta-arrestin cells, luminescence, 90 min; 100% = 57 uM dopamine signal; in the data active = potentiation above about 50%; inconclusive = mostly about 30% to 49%
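PathHunter D2 cells, attached overnight at 37 deg C, received compound in DMSO plus dopamine at EC20 (50 nM final) for 90 min at 37 deg C. Beta-arrestin recruitment was read as luminescence after 1 h with detection reagent at ambient temperature.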
D2 antagonist: antagonists of human D2 dopamine receptor; HEK293 TREx D2 cells, calcium flux, dopamine EC80; inhibition, % at 10 µM; actives 2% (n = 340,000); in the data active = inhibition above about 30%; inactive = below that, where a call was filed
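Overnight-induced (tetracycline, 30 C) HEK293 T-REx cells carrying force-coupled D2 receive a no-wash calcium dye, then compound, then EC80 dopamine at 180 s; signals are read kinetically throughout.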
A number is an active result.

Screening CC1(C)CC(=O)C2=C(C1)Nc1cc3c(cc1C2c1ccc(OCC(=O)O)cc1)OCO3 (stereo not given) returned LDHA inh inactive.
COCCNCC1C(Oc2ccc(Cl)cc2)C(=O)N1c1ccccc1C (stereo not given) was read as D2 PAM-1 inactive, LDHA inh inactive, D2 ag-1 inactive, D2 ag-2 inactive, D2 PAM-2 inactive and D2 antagonist 50.
Screening O=C(c1ccc2noc(-c3ccccc3)c2c1)N1CCN(c2ccccc2)CC1 returned D2 PAM-1 inactive, LDHA inh inactive, D2 ag-1 inactive, D2 ag-2 inconclusive, D2 PAM-2 72 and D2 antagonist inactive.
COc1ccc(C(C)(C)C)cc1NC(=O)CCc1c(C)noc1C was read as D2 PAM-1 inactive, LDHA inh inactive, D2 ag-1 inactive, D2 ag-2 inactive, D2 PAM-2 inactive and D2 antagonist 63.
For Cc1ccc(-c2nc(CNC(=O)c3ccccc3)c(C)o2)cc1 the results were LDHA inh inactive.
`Cc1ccccc1OCCCCN1CCCCC1` gave D2 PAM-1 inactive, LDHA inh inactive, D2 ag-1 inactive, D2 ag-2 inactive, D2 PAM-2 inactive and D2 antagonist 49.5.
`O=C(CN1CCN(c2ccccn2)CC1)Nc1ccc(F)cc1` gave D2 PAM-1 inactive, LDHA inh inconclusive, D2 ag-1 inactive, D2 ag-2 inactive, D2 PAM-2 inactive and D2 antagonist inactive.
Cc1cc(C)cc(OCCCOc2cccc3cccnc23)c1 was read as D2 PAM-1 inactive, LDHA inh inactive, D2 ag-1 inactive, D2 ag-2 inactive, D2 PAM-2 inactive and D2 antagonist 33.
`C/C(=N\NC(=O)c1ccccn1)c1ccc(C(=O)O)s1` gave D2 PAM-1 inactive, D2 ag-1 inactive and D2 antagonist 59.3.
For Cc1cc(NC(=O)c2ccc3c(c2)OCO3)ccc1NC(=O)c1ccco1 the results were D2 PAM-1 inactive, LDHA inh inactive, D2 ag-1 inactive, D2 ag-2 inactive, D2 PAM-2 inactive and D2 antagonist inactive.
`O=C(CCC(=O)N1CCOc2ccc(Cl)cc21)NCc1ccccc1` gave D2 PAM-1 inactive, LDHA inh inactive, D2 ag-1 inactive, D2 ag-2 inactive, D2 PAM-2 inactive and D2 antagonist 36.7.
For COc1ccc(-c2cc(=O)n3[nH]c(C)c(-c4ccc(OC)cc4)c3n2)cc1 the results were LDHA inh inactive.
Screening COc1cccc(C2C3=C(CC(C)(C)CC3=O)Nc3n[nH]c(C)c32)c1 (stereo not given) returned D2 PAM-1 31, LDHA inh inactive, D2 ag-1 inactive, D2 ag-2 inactive, D2 PAM-2 inactive and D2 antagonist inactive.
For NC(=O)c1ccccc1N/C=C/C(=O)c1cccs1 the results were D2 PAM-1 31, LDHA inh inactive, D2 ag-1 inactive, D2 ag-2 inactive, D2 PAM-2 inactive and D2 antagonist inactive.
O=C(NCC(=O)N1CCN(C(=O)c2ccccc2)CC1)c1ccccc1 was read as D2 PAM-1 inactive, LDHA inh inactive, D2 ag-1 inactive, D2 ag-2 inactive, D2 PAM-2 inactive and D2 antagonist inactive.
Clc1ccc(CN2CCC(Cc3ccccc3)CC2)cc1 was read as D2 PAM-1 inactive, LDHA inh inactive, D2 ag-1 inactive, D2 ag-2 inactive, D2 PAM-2 inactive and D2 antagonist 48.
Screening CC1CN(CN2C(=O)c3ccccc3C2=O)CC(C)O1 (stereo not given) returned D2 PAM-1 inactive, LDHA inh inactive, D2 ag-1 inactive, D2 ag-2 inactive, D2 PAM-2 inactive and D2 antagonist inactive.
`O=C(CN1CCc2ccccc2C1)Nc1ccccc1C(F)(F)F` gave D2 PAM-1 inactive, LDHA inh inactive, D2 ag-1 34, D2 ag-2 inactive, D2 PAM-2 inactive and D2 antagonist inactive.
O=C(NC1CCN(Cc2ccc(Cl)c(Cl)c2)CC1)c1ccccc1 was read as D2 PAM-1 inactive, LDHA inh inactive, D2 ag-1 inactive, D2 ag-2 inactive, D2 PAM-2 inactive and D2 antagonist 81.
Cc1ccc(CN2C(=O)C(=O)N(CC(N)=O)C2=O)cc1 was read as D2 PAM-1 inactive, LDHA inh inactive, D2 ag-1 inactive, D2 ag-2 inactive, D2 PAM-2 inactive and D2 antagonist inactive.
CC(C)N(c1ccccc1)c1ccc(NC(=S)NCCN(C)C)cc1 was read as D2 PAM-1 inactive, LDHA inh inactive, D2 ag-1 inactive, D2 ag-2 inactive, D2 PAM-2 inactive and D2 antagonist 82.5.
Screening CC(C)Oc1nc2ccccc2nc1N1CCC(C(=O)Nc2ccc(Cl)cc2)CC1 returned LDHA inh inactive.
For Clc1cccc(OCCCN2CCCC2)c1Cl the results were D2 PAM-1 inactive, LDHA inh inactive, D2 ag-1 inactive, D2 ag-2 inactive, D2 PAM-2 inactive and D2 antagonist 52.
Screening Cc1sc2ncnc(NCC(c3ccco3)N3CCCC3)c2c1C (stereo not given) returned D2 PAM-1 inactive, LDHA inh inactive, D2 ag-1 inactive, D2 ag-2 inactive, D2 PAM-2 inactive and D2 antagonist 32.
Screening CCCCCn1c(S(=O)(=O)O)nc2ccccc21 returned D2 PAM-1 inactive, LDHA inh inactive, D2 ag-1 inactive, D2 ag-2 inactive, D2 PAM-2 inactive and D2 antagonist inactive.
Screening CCN(CC(O)COCCC12CC3CC(CC(C3)C1)C2)C1CCCCC1 (stereo not given) returned LDHA inh inactive.
Screening N#Cc1sc2nc(-c3ccccc3)cc(-c3ccco3)c2c1N returned D2 PAM-1 inactive, LDHA inh inactive, D2 ag-1 inactive, D2 ag-2 inactive, D2 PAM-2 inactive and D2 antagonist 62.
For COc1cccc(NC(=O)C(=O)NCCc2sc(-c3ccc(Cl)cc3)nc2C)c1 the results were LDHA inh inactive.
`Clc1ccc(/C=C\c2nccc3c2[nH]c2ccccc23)cc1` gave D2 PAM-1 inactive, LDHA inh inactive, D2 ag-1 inactive, D2 ag-2 inactive, D2 PAM-2 inactive and D2 antagonist 66.
`O=C(NCCc1cccc(F)c1)C1CCCC1` gave LDHA inh inactive.
O=C(CSc1ncc(-c2ccc(F)cc2)o1)Nc1cc(F)ccc1F was read as LDHA inh inactive.
CCCn1c(=O)c2ccccc2n(CC(=O)N(CC)c2cccc(C)c2)c1=O was read as LDHA inh inactive.

From PubChem
